# TGFb SMAD3 inh: blocks TGF-b signaling | Potency, µM (top dose mostly 46.1 µM), for the others: top-dose activity, negative = inhibition, hits mostly inhibitors | HepG2 CAGA-GFP TGF-b/SMAD3 reporter, GFP fluorescence, 18 h; TGF-beta stimulated, 500 pg/mL final | 410,000 tested, 1.2% active; also: potency is read from the fitted curve at half-maximal effect; % is scaled to controls: 0 for no effect and ±100 for the full control effect; nearly all actives have a fitted effect of over 65% in size
#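 HEPG2 CAGA-GFP reporter cells (1000/well, DMEM with 1% FBS) received compounds, then recombinant TGF-beta at 500 pg/mL final for 18 hours at 37 degrees C. Per-cell GFP summed per well was normalised to unstimulated and stimulated DMSO controls before curve fitting.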
# HepG2 tox: HepG2 cytotoxicity, counter-screen for TGF-b inhibitors; HepG2 CAGA-GFP viability, ATP luminescence, 18 h; Potency, µM (titrated, usually from 46.1 µM), inactives show at the top dose activity change, negative = cytotoxicity, most hits filed as cytotoxic; 410,000 tested, 0.76% active; also: potency is read from the fitted curve at half-maximal effect
#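 HepG2 CAGA-GFP cells (1000/well, DMEM with 1% FBS) received compound, then TGF-beta at 500 pg/mL final, and were incubated 18 hours at 37 degrees C. Viability was read by CellTiter-Glo luminescence. Media-only wells were set as complete cell-killing and DMSO as no toxicity.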
# ATXN2 expr inh: ATXN2 expression inhibition; HEK-293 ATXN2-luciferase reporter, luminescence, 24 h; 360,000 tested, 0.72% active; Potency, µM (highest dose often 57 µM), for inactives: at the top dose activity change, negative = inhibition, actives largely listed as inhibitors; also: potency is read from the fitted curve at half-maximal effect; % is scaled to controls: 0 for no effect and ±100 for the full control effect; nearly all actives have a fitted effect of over 55% in size
#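 ATXN2-luciferase reporter cells (luciferase flanked by upstream and downstream ATXN2 gene portions) were treated 24 h at 37 °C with compounds at up to 57 uM. SteadyGlo luminescence gave expression; GF-AFC fluorescence gave viability.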
# IDH1 R132H inh: human IDH1 R132H inhibition; Potency, µM (top dose mostly 76.6 µM), for the others: at the top dose activity change, negative = inhibition, actives largely listed as inhibitors; 390,000 tested, 0.093% active; O75874; IDH1-R132H enzyme, NADPH consumption, diaphorase/resazurin fluorescence; AID 602179; also: potency is read from the fitted curve at half-maximal effect; % is scaled to controls: 0 for no effect and ±100 for the full control effect; nearly all actives have a fitted effect of over 65% in size
# Target sequence (O75874 whole entry R132H, stated change not applied): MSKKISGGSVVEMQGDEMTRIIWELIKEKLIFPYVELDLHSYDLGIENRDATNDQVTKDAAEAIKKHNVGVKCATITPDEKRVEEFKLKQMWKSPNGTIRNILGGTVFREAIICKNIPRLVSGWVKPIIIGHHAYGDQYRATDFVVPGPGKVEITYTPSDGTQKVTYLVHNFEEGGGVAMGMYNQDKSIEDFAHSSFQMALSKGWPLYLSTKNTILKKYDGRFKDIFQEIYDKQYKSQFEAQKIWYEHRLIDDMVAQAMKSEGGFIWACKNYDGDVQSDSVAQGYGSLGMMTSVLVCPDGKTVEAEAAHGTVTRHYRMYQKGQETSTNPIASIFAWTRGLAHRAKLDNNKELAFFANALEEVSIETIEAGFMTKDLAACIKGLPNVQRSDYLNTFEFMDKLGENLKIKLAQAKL
#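 IDH1-R132H (0.5 ug/mL) preincubated 30 min with compound, then NADPH (0.016 mM) and alpha-KG (2 mM) added; 80 min at RT, pH 7.5. Remaining NADPH coupled via diaphorase/resazurin to fluorescence (540/590 nm); concentration-response curves normalized to no-enzyme control.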
# LDHA block: LDHA (human) enzyme inhibition; P00338; 480,000 tested, 0.15% active; activity change, % (values are at about 110 or 230 µM); purified LDHA, NADH/diaphorase-resazurin fluorescence; active compounds read low; in the data active = activity change below about -30%; inconclusive = mostly about -25% to -30%;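 also: plate controls were DMSO wells for no effect and wells without enzyme for full effect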
#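 Remaining NADH was detected by diaphorase (0.133 mg/mL) converting 37 µM resazurin to fluorescent resorufin, read at 0 and 20 minutes. The preceding 5-minute room-temperature reaction used 2 nM LDHA, 0.2 mM sodium pyruvate and 0.06 mM NADH at pH 7.4.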
# ATXN viability: cell viability loss in ATXN counter-screen; S2 cells (HEK-293 line with an ATXN2-luciferase reporter) viability, CellTiter-Fluor protease fluorescence, 24 h; Potency, µM (top dose mostly 56.7 µM), most hits filed as cytotoxic; 400,000 tested, 0.49% active; AID 651635; also: potency is read from the fitted curve at half-maximal effect; nearly all actives have a fitted effect of over 40% in size
# * hit, by the source's call; i = inactive; ? = inconclusive; · = no result given; ! = not active in a repeat. Only some compounds are listed: those with a hit (about 2.2% of all), similar ones and a draw of the others. Unless noted, calls follow the shape of the dose curve; as a rule, active = well fitted curve in the direction sought with a large enough effect; inconclusive = small, poorly fitted or top-dose-only effect, or another doubt; inactive = no such curve, though single readings can be large; an effect the other way counts as inactive or inconclusive.
SMILES,TGFb SMAD3 inh,HepG2 tox,ATXN2 expr inh,IDH1 R132H inh,LDHA block,ATXN viability
Cc1ccc(CNC(=S)Nc2ccc(OC(F)F)cc2C)cc1,9.9%,-30.1%,-10.3%,2.4%,-7.8,?
CC(=O)Nc1ccc([C@H](C)C(=O)Nc2ncc(C(C)C)s2)cc1,·,·,0.344µM*,·,·,·
COc1ccc(N2CCN(c3nc(NCCc4ccc(OC)c(OC)c4)nc(OC)n3)CC2)cc1,?,-71.8%,28.2µM*,5.4%,1.8,?
CCOC(=O)CSC1=NC(=O)/C(=C\c2ccc(Cl)cc2)S1,9.0%,-40.6%,25.1µM*,?,-11.1,?
O=C(O)c1cccc(NC(=O)c2ccccc2)c1,1.0%,-16.5%,-2.8%,-4.1%,-0.5,i
CN(CC(=O)Nc1ccc(F)c(F)c1F)C(=O)c1cc(S(=O)(=O)N(C)C)ccc1N1CCCC1,5.3%,-4.6%,5.8%,0.0%,-13.3,i
NC(=O)COc1ccc(Nc2nnc(-c3ccc(O)cc3)c3ccccc23)cc1,-4.3%,-5.1%,-6.1%,-13.7%,-4.0,i
O=C(CSc1nc(=O)n2ccccc2n1)Nc1ccc2c(c1)OCO2,7.2%,9.8%,5.5%,-3.3%,-0.5,i
C=CCc1cccc(/C=N/NC(=O)C(C)Nc2ccc(C)cc2)c1O (centres undefined),?,-70.4%,22.4µM*,1.0%,5.0,i
N=C1/C(=C/c2cccn2-c2ccc([N+](=O)[O-])cc2)C(=O)N=C2SC=CN12,3.5%,1.6%,-4.4%,1.7%,-3.1,i
COc1ccc(Cl)cc1NC(=O)COc1ccccc1OC,·,·,·,·,-12.2,·
CCn1c(=O)c2sccc2n2c(CCC(=O)Nc3ccc(OC)cc3OC)nnc12,3.8%,0.1%,0.0%,-2.2%,-10.0,i
Cc1ccc(-c2nnc(Nc3ccc(C(N)=O)cc3)c3ccccc23)cc1S(N)(=O)=O,-2.6%,-23.4%,-11.6%,-24.1%,-9.9,i
NC(=O)C1CCN(C(=O)CCSc2nc(-c3ccc4c(c3)OCO4)cc(C(F)(F)F)n2)CC1,·,·,·,·,14.1,·
O=C(Nc1cccc(/C=C/c2ccccn2)c1)c1ccc(-n2cncn2)c([N+](=O)[O-])c1,?,-21.3%,?,11.8%,-1.9,17.8µM*
c1ccc(NN(Cc2cnccn2)c2ccccc2)cc1,3.6%,0.7%,·,6.8%,0.2,i
Cc1ccc(Cl)cc1NC(=O)C1CCCN(S(=O)(=O)c2c(C)noc2C)C1 (centres undefined),10.7%,2.3%,-11.7%,11.7%,-0.8,i
COC(=O)C1=C(C)NC(C)=C(C(=O)OCCN(C)Cc2ccccc2)C1c1cccc([N+](=O)[O-])c1 (centres undefined),-24.8%,-52.4%,?,-0.4%,5.4,22.4µM*
COc1ccccc1C1(CC(=O)O)CCOC(C)(C)C1 (centres undefined),1.3%,-1.2%,-3.8%,8.8%,-9.7,i
O=C(Cn1cc([N+](=O)[O-])cn1)N1CCN(c2ccccc2)CC1,-7.4%,-0.1%,-15.6%,6.7%,-5.8,i
O=C(CC(C(=O)O)c1ccc(Cl)cc1)c1ccc(Br)cc1 (centres undefined),-3.6%,10µM*,14.6%,7.0%,1.1,i
O=C(NCc1ccccc1C(F)(F)F)c1cccc2c1C(=O)c1ccc(N3CCC(N4CCCCC4)CC3)cc1S2(=O)=O,-7.9%,-40.6%,28.2µM*,-6.1%,-17.0,?
COCCCN1C(=O)c2[nH]nc(-c3ccccc3O)c2C1c1ccc(Cl)cc1 (centres undefined),0.0%,-35.9%,-13.9%,-7.3%,-7.4,?
N#CCCN(Cc1cccnc1)S(=O)(=O)c1ccc2ccccc2c1,-3.4%,10µM*,-19.3%,0.1%,-7.5,?
Cc1nc2nc(C)n(CCN3CCOCC3)c(=O)c2c(-c2cccc([N+](=O)[O-])c2)c1C(=O)CCCCCCCCCCN1CCC(c2ccccc2)(c2ccccc2)CC1,7.08µM*,11.2µM*,?,-5.0%,0.4,·
SMILES,TGFb SMAD3 inh,HepG2 tox,ATXN2 expr inh,IDH1 R132H inh,LDHA block,ATXN viability
CC1=NN(C(N)=S)C(=O)C1N=Nc1cccc(Cl)c1 (centres undefined),2.0%,-1.2%,37.5%,?,-2.3,?
COCC(C)NCC(=O)NC(C)CCc1ccccc1 (centres undefined),-2.6%,-1.1%,-7.5%,-0.1%,-30.4*,i
CCCCCCCCC(=O)N/N=C(\C)c1ccc(O)cc1O,?,-22.9%,17.8µM*,3.8%,-7.4,?
CC(C)C1C(=O)N(Cc2cn(CCC3OCCO3)nn2)CCS(=O)(=O)N1Cc1ccc(-c2ccc(Cl)c(Cl)c2)cc1 (centres undefined),?,-60.7%,?,-11.5%,-1.7,?
CCOc1ccc(NC2=C(OC)C(=O)c3ccccc3C2=O)cc1,11.2µM*,-83.1%,-4.0%,4.2%,17.6,?
CCc1nc2ccc(C(=O)Nc3ccc(C(N)=O)cc3)cn2c1N(C)CCC(C)C,?,-84.3%,0.0%,·,-6.3,?
O=C(COC(=O)c1ncc(Cl)c(Cl)c1Cl)Nc1ccc(Cl)cn1,-11.5%,1.41µM*,-7.1%,3.4%,-1.1,i
Cc1ccc(C(C)C)c(OCC(=O)Nc2cccc(-c3nc4ncccc4o3)c2)c1,0.8%,6.1%,?,-1.2%,0.9,20µM*
COc1ccc(C2=Nn3c(nnc3-c3ccccc3OC)SC2)cc1OC1CCOC1 (centres undefined),2.82µM*,-18.0%,-13.9%,·,1.8,?
C=C[C@@]1(C)CCC(/C(C)=C/C=C/C(C)(C)O)C[C@@H]1C(=C)C (some centres undefined),-18.4%,-6.2%,5.1%,5.7%,7.5,i
O=C(Cc1nnc(NC(=O)c2ccccc2)s1)N/N=C/c1ccco1,0.0%,-18.8%,0.2%,-0.9%,-4.0,i
CCOC(=O)N/N=C\c1ccc([N+](=O)[O-])s1,22.4µM*,-48.9%,?,5.2%,-7.1,?
O=C1NC[C@H](Cc2ccc(O)cc2)N(C[C@@H]2CCCN2C[C@H](Cc2ccccc2)N2C[C@H](Cc3ccc(O)cc3)N(CC3CCCCC3)C(=O)C2=O)C1=O,·,·,20.4%,·,-2.2,i
CCCCCn1c(=O)[nH]c2cc(C(=O)N3CCN(c4cc(Cl)ccc4C)CC3)ccc2c1=O,-6.5%,0.1%,10.5%,-32.5%,-13.9,i
COc1cc(C(CCN2CCCC(C)C2)c2c(OC)cc(OC)c3c(-c4ccccc4)cc(=O)oc23)cc(OC)c1OC (centres undefined),-6.0%,-4.5%,?,16.3%,0.9,·
COc1cc(NS(=O)(=O)c2ccc3[nH]c4c(c3c2)CCCCCC4)cc(OC)c1,12.6µM*,-103.4%,?,-9.1%,-0.8,?
CC(=O)O[C@H]1[C@@H](O)[C@H](O)[C@H](Oc2c(O)c(C)c3c4c2[C@@H](C)CC[C@@H]4[C@@H](C)C[C@H]3C=C(C)C)O[C@H]1C,11.2µM*,-113.7%,?,3.1%,1.2,?
CC(C)(C)C1CCc2oc3ccc(NS(=O)(=O)c4ccc(C(=O)O)cc4)cc3c2C1 (centres undefined),22.4µM*,-121.5%,·,4.4%,8.9,·
CC/C(O)=C1\C(=O)CC(C)(C)CC1=Nc1ccccc1C,-14.8%,8.5%,1.1%,-6.0%,-5.2,i
CN(Cc1nccs1)C(=O)C1CCC(=O)N(Cc2ccccc2F)C1 (centres undefined),-7.7%,-10.5%,3.0%,0.9%,-5.7,i

# Assay outcomes: PubChem, National Center for Advancing Translational Sciences (NCATS)
